The values below come from PubChem BioAssay (Tox21).

Values without a mark were called inactive. Results filed as inconclusive are left out. Calls of active or inactive are those of the source. Unless noted, calls come from the whole dose curve.

Test [1] can be described thus: Nuclear factor erythroid 2-related factor 2/antioxidant responsive element (Nrf2/ARE) small molecule agonists: qHTS cell viability counter screen in human keratinocytes (AID 1919968; active = well fitted curve in the direction sought with a large enough effect in the repeat runs; an effect the other way counts as inactive or inconclusive; note: nearly all actives have a fitted effect of over 55% in size; note: potency is the fitted concentration of half-maximal effect). The gist of the method:
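Stably transfected HaCaT (KeratinoSens), 1,500/well. Test agents in DMSO were applied for 23 h, 37 C/5% CO2. CellTiter-Fluor was incubated 1 h before the fluorescence read.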
Background: qHTS replaces the single test concentration by a dilution series.

The nature of test [2]: Nuclear factor erythroid 2-related factor 2/antioxidant responsive element (Nrf2/ARE) small molecule agonists: luciferase reporter gene qHTS assay in human keratinocytes (AID 1919969; note: nearly all actives have a fitted effect of over 35% in size; note: potency is the fitted concentration of half-maximal effect). (A reporter such as luciferase makes a cellular process visible.)
The target of test [3] is Gonadotropin-releasing hormone receptor (Homo sapiens) (UniProt P30968). Nature of the test: Human gonadotropin-releasing hormone receptor (GnRHR) small molecule agonists, calcium flux assay in GnRHR-HEK293 cells (AID 1920063). Note: nearly all actives have a fitted effect of over 35% in size. The gist of the method:
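Stable human GnRHR HEK293 line. 18 h plating, then calcium dye for 1 h at 37 C. Agonist-mode compound addition from DMSO stocks; fluorescence monitored 3 min.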

Test [4] concerns the target KiSS-1 receptor (Homo sapiens) (UniProt Q969F8). Nature of the test: Human kisspeptin (KISS1R) small molecule agonists, calcium flux assay in KISS1R-HEK293 cells (AID 1920064; active = well fitted curve in the direction sought with a large enough effect in the repeat runs; an effect the other way counts as inactive or inconclusive). Put shortly: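 After overnight (18 h) culture at 37 C/5% CO2, human KISS1R-HEK293 cells received calcium dye for 1 h, then test compound; emission at 540 nm (excitation 480 nm) was tracked for 3 min.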
On the technique in general: Calcium assays in cells follow changes in intracellular calcium, usually with a dye or a luminescent sensor.

The nature of test [5]: G protein-coupled receptor (GPCR) small molecule agonists, calcium flux assay: HEK293 wild type cell line counter screen (AID 1920065). Put shortly:
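Following 18 h incubation at 37 C/5% CO2, plates got calcium dye for 1 h; compounds, ATP or DMSO were then pinned in and fluorescence followed kinetically (480/540 nm).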

Test [6] in a line: p53 small molecule agonists, cell-based qHTS assay with human liver microsomes (AID 1963577). Put shortly: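 p53RE-bla cells, 4,000/well, compound added after 5 h, with human liver microsomes 0.5 mg/mL and NADPH 0.5 mg/mL final; 16 h at 37 C, then LiveBLAzer 2 h RT, fluorescence.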
Test [7] is described as follows: p53 small molecule agonists, cell-based qHTS assay with rat liver microsomes (AID 1963578). The gist of the method: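 p53RE-bla cells, 4,000/well, pre-incubated 5 h, then given compounds plus rat liver microsomes (0.5 mg/mL final) and NADPH (0.5 mg/mL final). Incubation 16 h at 37 C; beta-lactamase reporter read by LiveBLAzer fluorescence after 2 h at room temperature.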

The nature of test [8]: p53 small molecule agonists, cell-based qHTS assay with human liver microsomes: qHTS cell viability counter screen (AID 1963579). Note: nearly all actives have a fitted effect of over 45% in size. The gist of the method:
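p53RE-bla cells, 4,000/well, dosed 5 hours after plating, with human liver microsomes (0.5 mg/mL final) plus NADPH (0.5 mg/mL final), 16 hours at 37 C. Viability read as CellTiter-Glo luminescence after 30 min at room temperature.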

The nature of test [9]: p53 small molecule agonists, cell-based qHTS assay with rat liver microsomes: qHTS cell viability counter screen (AID 1963580). Note: nearly all actives have a fitted effect of over 45% in size. Put shortly:
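Cytotoxicity counter screen: intracellular ATP measured by CellTiter-Glo luminescence in the same wells as the beta-lactamase reporter read, on HCT-116 p53RE-bla cells exposed 16 h at 37 C to compounds with rat liver microsomes and NADPH, each 0.5 mg/mL final.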

Test [10] in a line: p53 small molecule agonists, cell-based qHTS assay: qHTS cell viability counter screen (AID 1963581). Note: nearly all actives have a fitted effect of over 45% in size. Put shortly: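 qHTS counter screen: 16 h compound exposure at 37 C of p53RE-bla HCT-116 cells (4,000 per well, seeded 5 h prior), cell viability by ATP luminescence.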
A short description of test [11]: p53 small molecule agonists, cell-based qHTS assay (AID 1963582; active = well fitted activation curve with a large enough effect in the signal ratio in the repeat runs, not every such curve was filed as active; the % refers to the signal ratio). The gist of the method:
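Measured: fluorescence from cleaved LiveBLAzer substrate. System: p53RE-bla cells, 16 h compound treatment at 37 C, 2 h substrate step at room temperature.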

For test [12], the target named is 5-hydroxytryptamine receptor 2A (Homo sapiens) (UniProt P28223). Description: 5-hydroxytryptamine receptor 2A (HTR2A) small molecule antagonists, cell-based qHTS assay (AID 1963586). Note: nearly all actives have a fitted effect of over 45% in size. The gist of the method: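 CHO cells stably expressing human HTR2A were plated for 18 h at 37 C, then loaded with calcium dye for 1 h. Compounds were preincubated 5 min at room temperature before DOI (4 nM solution) was added. Kinetic fluorescence was read for 3 min.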
5-hydroxytryptamine receptor 2A (Homo sapiens), sequence (P28223 whole entry, looked up): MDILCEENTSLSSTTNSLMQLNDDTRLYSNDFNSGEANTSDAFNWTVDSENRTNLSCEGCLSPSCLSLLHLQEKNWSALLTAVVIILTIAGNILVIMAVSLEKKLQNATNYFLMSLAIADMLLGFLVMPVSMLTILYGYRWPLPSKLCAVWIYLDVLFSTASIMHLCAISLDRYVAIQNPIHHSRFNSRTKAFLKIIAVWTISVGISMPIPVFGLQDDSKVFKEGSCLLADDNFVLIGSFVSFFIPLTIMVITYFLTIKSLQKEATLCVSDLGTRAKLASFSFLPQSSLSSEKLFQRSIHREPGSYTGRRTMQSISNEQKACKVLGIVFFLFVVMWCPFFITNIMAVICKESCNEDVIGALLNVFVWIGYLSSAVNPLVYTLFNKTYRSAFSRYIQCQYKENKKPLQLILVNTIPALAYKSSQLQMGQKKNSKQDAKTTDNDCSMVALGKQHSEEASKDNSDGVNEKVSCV

For test [13] the target is unchanged. Description: 5-hydroxytryptamine receptor 2A (HTR2A) small molecule agonists, cell-based qHTS assay (AID 1963587). Note: nearly all actives have a fitted effect of over 30% in size. Put shortly: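 CHO cells stably expressing human HTR2A, plated 18 h, loaded with calcium dye 1 h at 37 C. Agonist mode: compounds added and intracellular calcium fluorescence recorded kinetically for 2 min at 1 sec intervals.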
Test [14] has as its target Muscarinic acetylcholine receptor M1 (Homo sapiens) (UniProt P11229). Description: Cholinergic receptor muscarinic 1 (CHRM1) small molecule antagonists, cell-based qHTS assay (AID 1963588). Note: nearly all actives have a fitted effect of over 40% in size. Note: potency is the fitted concentration of half-maximal effect. Put shortly: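 Compounds were tested at 15 concentrations in three independent runs. Dye-loaded CHRM1-CHO cells were exposed 5 min at room temperature before stimulation by acetylcholine added at 50nM. Intracellular calcium was read kinetically on FDSS for 3 min.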

Test [15] in a line: cAMP Responsive Elements (CRE) small molecule agonists, cell-based qHTS assay (AID 1963590). Put shortly: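 Test agents in DMSO were incubated 3 h at 37 C/5% CO2 with CRE-bla HEK 293T cells seeded 18 h earlier; LiveBLAzer B/G FRET substrate was added and read after 2 h at room temperature.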
Test [16] can be described thus: cAMP Responsive Elements (CRE) small molecule antagonists, cell-based qHTS assay (AID 1963591; active = well fitted inhibition curve with a large enough effect in the signal ratio in the repeat runs, not every such curve was filed as active; the % refers to the signal ratio). Put shortly:
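Reporter line CRE-bla HEK 293T in dialyzed-FBS DMEM; cells preincubated 18 h, treated 3 h with compound plus NKH477 (0.25 uM final); LiveBLAzer FRET, 2 h RT.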

Test [17] concerns the target Beta-2 adrenergic receptor (Homo sapiens) (UniProt P07550). Nature of the test: Adrenergic beta2 receptor (ADRB2) small molecule antagonists, cell-based qHTS assay (AID 1963592). Note: series mostly up to about 92 µM; nearly all actives have a fitted effect of over 50% in size. The gist of the method:
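Assay format: CHO-ADRB2 cells, 18-20hr seeding at 37C/5% CO2, then compound plus 1nM isoproterenol agonist mix for 0.5hr RT. Homogeneous time-resolved fluorescence cAMP detection after 1hr, expressed as 665/615 nm ratio.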

Test [18] deals with D(2) dopamine receptor (Homo sapiens) (UniProt P14416). Description: Dopamine D2 receptor (DRD2) small molecule agonists, cell-based qHTS assay (AID 1963594). Note: nearly all actives have a fitted effect of over 35% in size. Put shortly:
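HEK293 cells stably expressing human DRD2, pre-treated with PDE inhibitor Ro20-1724 (0.1 mM final) and compound 10 min at room temperature, then stimulated with NKH477 (200nM […]) for 30 min. cAMP read by HTRF (665/620 nm).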

Test [19] shares this target. Description: Dopamine D2 receptor (DRD2) small molecule antagonists, cell-based qHTS assay (AID 1963595; active = well fitted inhibition curve with a large enough effect in the signal ratio in the repeat runs, with a control signal flat; the % refers to the signal ratio). Put shortly:
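Cells were plated and grown for 24 h at 37 °C. Ro20-1724 (0.1 mM final) went in first, then compound for 10 min. NKH477 (200 nM) with quinpirole (12 nM) followed for 30 min at RT, then HTRF detection reagents for 1 h.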

In test [20] the target is Muscarinic acetylcholine receptor M1 (Homo sapiens) (UniProt P11229). Description: Cholinergic receptor muscarinic 1 (CHRM1) small molecule agonists, cell-based qHTS assay (AID 1963589). Note: nearly all actives have a fitted effect of over 35% in size. Put shortly: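 Kinetic fluorescence (1 s intervals) of calcium-sensitive dye in human M1 CHO cells after compound addition; cells pre-incubated 18 h at 37 C/5% CO2 and dye-loaded 1 h.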
Muscarinic acetylcholine receptor M1 (Homo sapiens), sequence (P11229 whole entry, looked up): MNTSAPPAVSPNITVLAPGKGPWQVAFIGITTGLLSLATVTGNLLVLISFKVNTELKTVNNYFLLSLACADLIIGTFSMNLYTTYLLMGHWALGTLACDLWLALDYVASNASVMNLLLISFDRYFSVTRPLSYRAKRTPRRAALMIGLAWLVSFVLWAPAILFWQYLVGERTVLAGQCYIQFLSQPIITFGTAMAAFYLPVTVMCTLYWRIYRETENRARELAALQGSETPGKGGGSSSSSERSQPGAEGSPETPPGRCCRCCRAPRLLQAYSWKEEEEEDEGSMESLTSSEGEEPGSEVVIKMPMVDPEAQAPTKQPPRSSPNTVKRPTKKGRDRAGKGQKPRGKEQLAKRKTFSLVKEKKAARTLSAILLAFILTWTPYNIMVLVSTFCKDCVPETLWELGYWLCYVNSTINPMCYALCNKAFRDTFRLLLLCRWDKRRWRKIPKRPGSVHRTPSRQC

Gonadotropin-releasing hormone receptor (Homo sapiens), sequence (P30968 whole entry, looked up): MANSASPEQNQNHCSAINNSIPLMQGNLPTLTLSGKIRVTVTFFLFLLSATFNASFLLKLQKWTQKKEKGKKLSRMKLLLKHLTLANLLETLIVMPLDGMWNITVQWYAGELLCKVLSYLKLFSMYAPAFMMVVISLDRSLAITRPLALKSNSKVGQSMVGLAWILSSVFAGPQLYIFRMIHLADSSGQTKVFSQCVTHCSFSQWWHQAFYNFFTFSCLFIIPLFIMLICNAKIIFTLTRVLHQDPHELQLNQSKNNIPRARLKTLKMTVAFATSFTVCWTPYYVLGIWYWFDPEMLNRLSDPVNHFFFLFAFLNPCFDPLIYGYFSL
KiSS-1 receptor (Homo sapiens), sequence (Q969F8 whole entry, looked up): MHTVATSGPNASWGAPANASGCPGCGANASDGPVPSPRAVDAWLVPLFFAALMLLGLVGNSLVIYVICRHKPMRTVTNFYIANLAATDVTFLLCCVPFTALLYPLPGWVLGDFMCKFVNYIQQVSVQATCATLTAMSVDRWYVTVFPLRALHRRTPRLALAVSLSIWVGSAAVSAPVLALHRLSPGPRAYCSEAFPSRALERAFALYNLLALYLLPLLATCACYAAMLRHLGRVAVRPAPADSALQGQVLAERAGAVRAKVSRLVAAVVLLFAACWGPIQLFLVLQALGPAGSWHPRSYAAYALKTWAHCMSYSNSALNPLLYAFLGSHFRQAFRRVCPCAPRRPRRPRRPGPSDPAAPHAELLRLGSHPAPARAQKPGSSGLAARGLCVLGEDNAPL
D(2) dopamine receptor (Homo sapiens), sequence (P14416 whole entry, looked up): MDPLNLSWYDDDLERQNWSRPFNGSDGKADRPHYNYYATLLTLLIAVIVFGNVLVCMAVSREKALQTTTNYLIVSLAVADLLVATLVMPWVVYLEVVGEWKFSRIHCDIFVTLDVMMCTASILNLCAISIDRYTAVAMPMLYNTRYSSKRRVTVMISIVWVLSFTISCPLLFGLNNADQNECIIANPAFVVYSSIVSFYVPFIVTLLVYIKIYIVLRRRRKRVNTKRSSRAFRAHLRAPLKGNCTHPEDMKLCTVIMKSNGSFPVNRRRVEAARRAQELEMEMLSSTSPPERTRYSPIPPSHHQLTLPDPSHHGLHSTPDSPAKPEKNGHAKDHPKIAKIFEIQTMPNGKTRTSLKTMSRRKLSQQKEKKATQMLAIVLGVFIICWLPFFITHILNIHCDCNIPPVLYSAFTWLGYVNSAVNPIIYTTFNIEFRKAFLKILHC
Beta-2 adrenergic receptor (Homo sapiens), sequence (P07550 whole entry, looked up): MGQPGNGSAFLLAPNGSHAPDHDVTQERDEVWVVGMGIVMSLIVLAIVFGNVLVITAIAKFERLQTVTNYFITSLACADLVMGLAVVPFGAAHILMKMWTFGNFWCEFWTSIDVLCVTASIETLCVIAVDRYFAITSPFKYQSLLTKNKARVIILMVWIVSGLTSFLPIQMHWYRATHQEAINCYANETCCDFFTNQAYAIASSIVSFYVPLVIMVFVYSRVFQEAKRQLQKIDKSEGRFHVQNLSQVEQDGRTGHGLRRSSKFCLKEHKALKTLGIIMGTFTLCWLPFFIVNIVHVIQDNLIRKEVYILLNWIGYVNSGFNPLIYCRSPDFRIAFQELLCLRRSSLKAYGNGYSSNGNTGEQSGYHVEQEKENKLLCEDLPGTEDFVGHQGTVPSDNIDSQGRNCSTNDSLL

Turning to `CCCCS(=O)(=O)Cl`, the Potency entry in test [1], in test [2], in test [3], in [4], in test [5] and in test [6] was “inactive” each time. Further, the Potency entry in test [7], in test [8], in test [9], in test [10], in [11] and in test [12] was “inactive” each time. Further, the Potency entry in test [13], in test [14], in [15], in test [16], in test [17] and in test [18] was “inactive” throughout. In addition, the Potency result in test [19] is “inactive”.

On to `CC(C)[C@H](C(=O)OC(C#N)c1cccc(Oc2ccccc2)c1)c1ccc(OC(F)F)cc1` (stereo partly specified), for which the Potency result in test [1], in test [2], in test [3], in test [4], in [5] and in test [6] was “inactive” in each case. For the same compound, the Potency result in [7], in test [8], in test [9], in test [10], in [11] and in test [12] was “inactive” in each case. Further, the Potency result in [13], in [14], in test [20], in [16], in test [17] and in test [18] was “inactive” throughout. The Potency entry in [19] was “inactive”.

For the compound `BrCBr`, the Potency result in test [1], in test [2], in test [3], in test [4], in [5] and in test [6] was “inactive” in each case. The Potency result in [7], in test [8], in [9], in [10], in test [11] and in test [12] was “inactive” in each case. The Potency result in test [13], in test [14], in [20], in [15], in test [16] and in test [17] was “inactive” each time. Further, the Potency entry in test [19] was “inactive”.

For `CCCC[P+](CC)(CCCC)CCCC` (tested in a mixture with another compound), the Potency entry in test [1], in test [2], in test [3], in [4], in [5] and in test [6] was “inactive” each time. In addition, the Potency result in test [7], in test [8], in test [9], in [10], in test [11] and in [12] was “inactive” in each case. Moreover, the Potency entry in test [13], in test [14], in test [20], in test [16], in test [17] and in test [18] was “inactive” each time. Further, the Potency entry in test [19] is “inactive”.

Take `COC(=O)N(C(=O)N1CO[C@@]2(C(=O)OC)Cc3cc(Cl)ccc3C2=N1)c1ccc(OC(F)(F)F)cc1`: the Potency result in test [1], in test [2], in test [3], in [4], in test [5] and in [6] was “inactive” each time. For the same compound, the Potency entry in test [7], in test [8], in [9], in test [10], in test [11] and in [12] was “inactive” throughout. Moreover, the Potency result in test [13], in [14], in [20], in test [17] and in [18] was “inactive” throughout.

For the compound `O=C(CCl)Nc1ccccc1`, the Potency was 21.7 µM (active) in test [1] and 15.4 µM (active) in test [2]. Also, the Potency entry in test [3], in test [4], in [5], in test [6], in [7] and in test [8] was “inactive” in each case. Moreover, the Potency result in test [9], in test [10], in test [12], in test [14], in test [20] and in test [16] was “inactive” in each case. Besides, the Potency result in [18] and in test [19] was “inactive” in each case.

In the case of `CCCCOC(=O)[C@@H](C)Oc1ccc(Oc2ccc(C#N)cc2F)cc1`, the Potency result in test [1], in test [2], in test [3], in [4], in test [5] and in test [6] was “inactive” in each case. The Potency entry in test [7], in [8], in [9], in test [10], in test [12] and in [13] was “inactive” throughout. The Potency entry in [20], in test [17], in test [18] and in test [19] was “inactive” each time. The Potency in [14] is 1.66 µM (active).
